What all share (experiment): NCI-60 one-dose screen, 48 h (100 = growth as untreated, 0 = no growth, -100 = all killed)
Settings in all cases: 10 µM unless noted

The subject of assay [1] is T-47D breast.
Assay [2] has as its system BT-549 breast.
Assay [3] relates to MCF7 breast.
Assay [4] has as its system HCT-116 colon.
The test system of assay [5] is HCC-2998 colon.
Assay [6] deals with KM12 colon.
Assay [7] concerns SW-620 colon.
Assay [8] concerns MDA-MB-435 melanoma.

This is part of a sample that, as a whole, favours compounds with a hit. Of some 83,000 tested, about 20% had one in any assay.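 Plates (96-well) were seeded with cells, treated with compound at one concentration, and incubated for 48 hours before percent growth was determined.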 Unmarked numbers belong to inactive results. Activity calls are given as the source filed them. Rule for the calls: active = growth percent below 10; inactive = the rest.

In the case of `O=C(O)c1nc(-c2ccccc2)oc1N1CCOCC1`, the growth is 82.9% in assay [1]; 97.5% in assay [2]; 98.3% in assay [3]; 94.6% in assay [4]; 105% in assay [5]; 88.9% in assay [6].
With `O=C1c2c(c3c4ccccc4n(CCCCCCBr)c3c3[nH]c4ccccc4c23)C(=O)N1O`, the growth is 4.32% (active) in assay [1]; -3.13% (active) in assay [2]; 15.1% in assay [7]; 2.38% (active) in assay [3]; 6.41% (active) in assay [4]; 18.3% in assay [5]. Further, the growth in assay [6] is 10.8%.
Consider `COc1cc(-c2nn(-c3cccc(NC(=O)c4ccc(Cl)c(C(F)(F)F)c4)c3)cc2-c2ccncc2)ccc1Cl`, for which the growth in assay [1] was 26.2%; in assay [2] it was 49.7%; in assay [7], 36.1%; in assay [3], 37.6%; in assay [4] it was 24%; in assay [6] it was 28.8%.
In the case of `O=S(=O)(c1ccc(OCCO)cc1)c1ccc(OCCO)cc1`, the growth in assay [1] was 120%; in assay [2], 109%; in assay [7], 94.6%; in assay [4] it was 101%; in assay [5], 104%.
With `COc1ccc(C(=O)c2cc(OC)c3c(c2)OCO3)cc1O`, the growth in assay [1] was 56.9%; in assay [2], 54.5%; in assay [7] it was 24.6%; in assay [3], 17.1%; in assay [4] it was 7.71% (active); in assay [5] it was 16.2%. Moreover, the growth in assay [6] was 4.48% (active).
As to `COc1ccc(-n2c(=O)sc3c(Cl)nc(C)nc32)c(OC)c1`, the growth in assay [1] was 84.7%; in assay [2], 91.6%; in assay [7], 74.8%; in assay [3], 97.6%; in assay [4], 64.7%; in assay [5], 87.3%. The growth in assay [6] is 90%.
Regarding `CCCC(=O)Oc1ccc(/C(=C(\C)c2ccccc2)c2ccc(OCCN(CC)CC)cc2)cc1`, the growth in assay [1] was 46.8%; in assay [2] it was 78.7%; in assay [7], 84.5%; in assay [3], 34.5%; in assay [4], 47.8%; in assay [5], 83.2%. Further, the growth in assay [6] was 79.5%.
Turning to `CC(C)(C)n1cc(-c2ccnc(NCCNS(=O)(=O)c3ccc(C(F)(F)F)cc3)c2)c(-c2cccc(O)c2)n1`, the growth in assay [1] was 32.1%; in assay [8], 63.3%; in assay [7], 25.9%; in assay [3], 17.3%; in assay [4] it was 29.5%; in assay [5], -0.263% (active). Also, in assay [6], the growth is 41.8%.
On to `CCN(CC)CCC(CNc1c2ccc(Cl)cc2nc2ccc(OC)cc12)c1ccccc1` (stereo not drawn), for which the growth is -58.8% (active) in assay [1]; -80.4% (active) in assay [8]; -49.7% (active) in assay [7]; -38.6% (active) in assay [3]; -36% (active) in assay [4]; -72% (active) in assay [5]. Moreover, the growth in assay [6] is -24.1% (active).
In the case of `Clc1ccccc1-c1nc2ccccc2[nH]1`, the growth in assay [1] is 89.3%; in assay [8], 103%; in assay [7], 94.6%; in assay [3] it was 82.8%; in assay [4], 78.6%; in assay [5], 70.9%. For the same molecule, in assay [6], the growth is 97.5%.
For the molecule `Oc1ccc2cc(Br)ccc2c1-c1c(O)ccc2cc(Br)ccc12`, the growth in assay [1] was 57.9%; in assay [8], 63.1%; in assay [7], 48.3%; in assay [3], 37.1%; in assay [4], 33.5%; in assay [5], 56.5%. For the same molecule, in assay [6], the growth was 40%.
As for `c1ccc(-c2nnc(-c3ccccn3)s2)nc1`, the growth in assay [1] was 33.9%; in assay [8], 105%; in assay [7] it was 99.8%; in assay [3], 28.6%; in assay [4] it was 86.8%; in assay [5], 46.2%. Besides, the growth in assay [6] was 97.3%.
As to `O=[N+]([O-])c1ccc(C(c2ccccc2)c2ccccc2)cc1`, the growth is 109% in assay [1]; 99.5% in assay [8]; 87.5% in assay [7]; 84.9% in assay [3]; 70.4% in assay [4]; 92% in assay [5]. Further, the growth in assay [6] is 90.9%.
With `O=C(NNC(=O)N1c2ccccc2C=Cc2ccccc21)c1ccc2ccccc2c1`, the growth was 87.4% in assay [1]; 103% in assay [8]; 101% in assay [7]; 86% in assay [3]; 103% in assay [4]; 102% in assay [5]. Moreover, in assay [6], the growth is 98.6%.
Turning to `COc1ccc(/C=C2/C(=O)NC(SCC(=O)N3CCN(c4cc5c(cc4F)c(=O)c(C(=O)O)cn5C4CC4)CC3)=NC2N)cc1OC` (stereo not drawn), the growth in assay [1] is 110%; in assay [8], 104%; in assay [7], 105%; in assay [3], 98%; in assay [4], 105%; in assay [5], 99.7%. Moreover, the growth in assay [6] was 106%.
Take `CC(C)(C)n1cc(-c2ccnc(NCCCNS(=O)(=O)c3ccc(Cl)cc3)c2)c(-c2cccc(O)c2)n1`: the growth in assay [1] is 5.38% (active); in assay [8], 15.6%; in assay [7], -38% (active); in assay [3], -12.1% (active); in assay [4], 6.49% (active); in assay [5], -81.5% (active). The growth in assay [6] was -36.5% (active).
Turning to `CC(=O)Nc1ccc(S(=O)(=O)n2ccc(-c3ccc4c(c3)CCC(C)(C)O4)n2)cc1`, the growth is 31.1% in assay [1]; 67.3% in assay [8]; 82.5% in assay [7]; 66.2% in assay [3]; 29.9% in assay [4]; 83.3% in assay [5]. For the same molecule, in assay [6], the growth is 67.4%.
Turning to `Cc1cc(C2(c3cc(C)c(O)cc3C)OS(=O)(=O)c3ccccc32)c(C)cc1O`, the growth in assay [1] is 102%; in assay [8], 116%; in assay [7], 106%; in assay [3], 78.5%; in assay [4], 103%; in assay [5], 101%. In addition, the growth in assay [6] is 106%.
As for `Cc1ccc(S(=O)(=O)NCCNc2cc(-c3cn(C(C)(C)C)nc3-c3cccc(O)c3)ccn2)cc1`, the growth in assay [1] is 45.1%; in assay [8], 78.1%; in assay [7], 39.7%; in assay [3], 41.6%; in assay [4] it was 62.1%; in assay [5] it was 43%. Moreover, the growth in assay [6] was 65.1%.
On to `O=C(NCCNc1nccc(-n2ccc3cccnc32)n1)c1ccc(C(F)(F)F)cc1`, for which the growth is 102% in assay [1]; 99.9% in assay [8]; 103% in assay [7]; 95.6% in assay [3]; 100% in assay [4]; 120% in assay [5]. In assay [6], the growth is 100%.
For `O=S(=O)(NCCCNc1nccc(-n2ccc3cccnc32)n1)c1ccc(Br)cc1`, the growth in assay [1] was 95.6%; in assay [8] it was 107%; in assay [7], 110%; in assay [3] it was 110%; in assay [4], 105%; in assay [5] it was 121%. Moreover, the growth in assay [6] is 98.3%.
